Activity calls are given as the source filed them. Rule for the calls: active = hit-call score of the fitted dose curve at least 0.9, where 1 is the maximum; inactive = score below 0.9.
Assays:
[1] = ATG_CRE_CIS: Attagene CIS-FACTORIAL HepG2 Assay for human cAMP Responsive Element (CRE) binding protein 3 (AID 2282926); details: HepG2 CRE cis-reporter, Attagene multiplexed mRNA; actives raise or lower the signal
In short: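 Multiplexed transcription-unit reporters transfected into HepG2; 24 h dosing; RT-PCR/capillary electrophoresis fluorescence read-out; bidirectional fit vs DMSO.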

[2] = biological target: CCAAT/enhancer-binding protein beta (Homo sapiens) (UniProt P17676); test: ATG_C_EBP_CIS: Attagene CIS-FACTORIAL HepG2 Assay for human CCAAT/Enhancer Binding Protein (C/EBP) beta (AID 2282927); details: HepG2 Attagene cis-factorial transcription factor reporter; actives raise or lower the signal
In short: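 Transiently transfected HepG2 (MRTU library, endogenous TF-driven promoters); 24 h dosing; total RNA → oligo(dT) RT → PCR → 6-FAM primer extension → HpaI digest → CE; fit bidirectionally vs DMSO.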

[3] = ATG_CMV_CIS: Attagene CIS-FACTORIAL HepG2 Assay for human CMV (Internal Marker) (AID 2282928); details: HepG2 CMV promoter reporter, transcription factor profiling; actives raise or lower the signal;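 note: endpoint acts as a background internal control marker rather than a target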
In short: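 Cell system: HepG2, transiently transfected multiple reporter units under cis promoters. Exposure: 24 h. Detection: RT-PCR, FAM labeling, HpaI digestion, capillary electrophoresis. Analysis: bidirectional, DMSO baseline.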

[4] = ATG_DR4_LXR_CIS: Attagene CIS-FACTORIAL HepG2 Assay for human Liver X Receptor (LXR), DR4 submotif (AID 2282929); details: HepG2 Attagene DR4 cis-reporter, mRNA transcription; actives raise or lower the signal
In short: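 Cells were transfected with multiple reporter transcription units, exposed to chemicals for 24 hours, then lysed for RNA. Reporter mRNA induction was measured by RT-PCR with capillary electrophoresis detection and fitted in both directions relative to DMSO.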

[5] = biological target: Aryl hydrocarbon receptor (Homo sapiens) (UniProt P35869); test: ATG_Ahr_CIS: Attagene CIS-FACTORIAL HepG2 Assay for human Aryl Hydrocarbon Receptor (Ahr) (AID 2282930); details: HepG2 AhR cis-factorial reporter transcription; actives raise or lower the signal
In short: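 Read-out: reporter mRNA quantified by RT-PCR with fluorescent primer extension and capillary electrophoresis. Human HepG2 liver cells carried transfected cis-promoter reporter units and were exposed to chemical for 24 h; gain or loss fitted relative to DMSO.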

[6] = ATG_AP_1_CIS: Attagene CIS-FACTORIAL HepG2 Assay for human Activator Protein 1 (AP-1) (AID 2282931); details: HepG2 Attagene cis-factorial AP-1 reporter mRNA; actives raise or lower the signal
In short: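 Endogenous transcription-factor activity in human HepG2 liver cells is read through a cis-promoter reporter transcript, sampled 24 h after dosing. Detection uses RT-PCR with capillary electrophoresis; values come from bidirectional fitting relative to DMSO.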

[7] = ATG_BRE_CIS: Attagene CIS-FACTORIAL HepG2 Assay for human Bone Morphogenetic Protein (BMP) Response Element (BRE) (AID 2282933); details: HepG2 BMP response element reporter, Attagene transcription factor profiling; actives raise or lower the signal
In short: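 A HepG2 multiplex reporter system measured inducible reporter mRNA 24 h post-dosing. Detection: RT-PCR, 6-FAM primer extension, HpaI digestion, capillary electrophoresis. Activity fitted bidirectionally relative to DMSO.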

[8] = biological target: Transcription factor E2F1 (Homo sapiens) (UniProt Q01094); test: ATG_E2F_CIS: Attagene CIS-FACTORIAL HepG2 Assay for human E2F Transcription Factor 1 (AID 2282935); details: HepG2 Attagene cis-reporter, E2F reporter RNA transcripts; actives raise or lower the signal
In short: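 Measures reporter transcript levels via RT-PCR with capillary electrophoresis detection in HepG2 cells harboring cis-regulated reporter units; 24 h post-dose; bidirectional curve fitting with DMSO as baseline.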

[9] = ATG_E_Box_CIS: Attagene CIS-FACTORIAL HepG2 Assay for human Enhancer Box (E-box) (AID 2282936); details: HepG2 E-box cis-reporter transcription, actives raise or lower the signal
In short: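 First, HepG2 cells receive multiple cis-regulated reporter constructs by transient transfection. Next, chemicals are applied for 24 h. Finally, reporter mRNA is quantified via RT-PCR and capillary electrophoresis, with DMSO as baseline.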

[10] = ATG_M_61_CIS: Attagene CIS-FACTORIAL HepG2 Assay for M61 Transcription Factor (Internal Marker) (AID 2282937); details: HepG2 Attagene CIS-FACTORIAL M61 internal marker reporter; actives raise or lower the signal
In short: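 Cells were transfected with reporter units under cis-regulatory promoters, treated with chemicals for 24 h, then lysed for RNA. Reporter transcripts were quantified by RT-PCR and capillary electrophoresis, and activity was fitted bidirectionally against DMSO.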

[11] = ATG_M_19_CIS: Attagene CIS-FACTORIAL HepG2 Assay for M19 Transcription Factor (Internal Marker) (AID 2282939); details: HepG2 Attagene CIS-FACTORIAL M19 internal marker reporter; actives raise or lower the signal
In short: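 Chemical-treated HepG2 (24 h) with MRTU constructs; reporter transcripts detected by fluorescent RT-PCR fragment analysis on capillary electrophoresis. Internal background marker, DMSO as baseline.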

[12] = ATG_ERE_CIS: Attagene CIS-FACTORIAL HepG2 Assay for Estrogen Response Element (ERE) (AID 2282940); details: HepG2 ERE cis-reporter, Attagene RNA transcript; actives raise or lower the signal
In short: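 Human liver cells (HepG2) bearing transiently transfected, promoter-regulated reporter units were exposed 24 h. Reporter mRNA induction was detected by capillary electrophoresis of labelled RT-PCR products and fitted bidirectionally to DMSO.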

[13] = ATG_Ets_CIS: Attagene CIS-FACTORIAL HepG2 Assay for human Erythroblast Transformation Specific (ETS) (AID 2282941); details: HepG2 ETS cis-reporter transcription, actives raise or lower the signal
In short: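 After transient cis-reporter transfection, HepG2 cells receive test chemical for 24 h. Reporter mRNA levels, measured by RT-PCR and capillary electrophoresis fluorescence, are analysed bidirectionally relative to the DMSO baseline.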

[14] = ATG_FoxO_CIS: Attagene CIS-FACTORIAL HepG2 Assay for human Forkhead box O (FoxO) (AID 2282943); details: HepG2 Attagene cis-reporter, FoxO element, mRNA; actives raise or lower the signal
In short: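 Read-out: fluorescence of 6-FAM-labelled reporter cDNA fragments resolved by capillary electrophoresis. Transiently transfected HepG2 cells were dosed for 24 h; activity fitted in both directions relative to DMSO controls.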

[15] = ATG_GATA_CIS: Attagene CIS-FACTORIAL HepG2 Assay for human GATA Binding Protein (AID 2282944); details: HepG2 GATA cis-element reporter, Attagene multiplex mRNA; actives raise or lower the signal
In short: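 Transfected cis-reporter HepG2 cells were treated with chemicals for 24 hours. Total RNA was then converted to cDNA, amplified with reporter-specific primers and analysed by fluorescent capillary electrophoresis, using DMSO-treated wells as baseline.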

[16] = ATG_AP_2_CIS: Attagene CIS-FACTORIAL HepG2 Assay for human Activator Protein 2 (AP-2) (AID 2282932); details: HepG2 AP-2 cis-reporter, Attagene transcription factor profiling; actives raise or lower the signal
In short: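 Multiplexed mRNA reporter assay in HepG2: cis-regulated units report endogenous factor activity after 24 h treatment. Fluorescence from capillary electrophoresis of RT-PCR products gives the signal, with DMSO as baseline.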

[17] = biological target: Retinoic acid receptor alpha (Homo sapiens) (UniProt P10276); test: ATG_DR5_RAR_CIS: Attagene CIS-FACTORIAL HepG2 Assay for human Retinoic Acid Receptor Alpha (RARE), DR5 submotif (AID 2282934); details: HepG2 Attagene cis-factorial RARE DR5 reporter, mRNA; actives raise or lower the signal
In short: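 Read-out: DR5-driven reporter transcript measured by RT-PCR, 6-FAM primer extension, HpaI digest and capillary electrophoresis. Human HepG2 liver cells carry transiently transfected cis-element reporter constructs; dosing lasts 24 h. Gain or loss of signal fitted against DMSO baseline.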

[18] = ATG_EGR_CIS: Attagene CIS-FACTORIAL HepG2 Assay for human Early Growth Response 1 (EGR1) (AID 2282938); details: HepG2 Attagene CIS-FACTORIAL EGR reporter mRNA; actives raise or lower the signal
In short: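 Endogenous TF activity in HepG2 liver cells was gauged through cis-promoter reporter constructs transiently transfected. After 24 h dosing, reporter mRNA was quantified by RT-PCR and capillary electrophoresis, and curves fitted in both directions versus DMSO.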

[19] = biological target: Hepatocyte nuclear factor 3-beta (Homo sapiens) (UniProt Q9Y261); test: ATG_FoxA2_CIS: Attagene CIS-FACTORIAL HepG2 Assay for human Forkhead box A2 (FOXA2) (AID 2282942); details: HepG2 cis-reporter transcription factor activity, 24 h; actives raise or lower the signal
In short: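 Endogenous transcription factor activity was read in HepG2 cells carrying transiently transfected cis-promoter reporter units. After 24 h dosing, reporter mRNA was quantified by RT-PCR and capillary electrophoresis, and values fitted bidirectionally versus DMSO.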

Measured: AC50

Sequence of Hepatocyte nuclear factor 3-beta (Homo sapiens) (Q9Y261 whole entry, looked up): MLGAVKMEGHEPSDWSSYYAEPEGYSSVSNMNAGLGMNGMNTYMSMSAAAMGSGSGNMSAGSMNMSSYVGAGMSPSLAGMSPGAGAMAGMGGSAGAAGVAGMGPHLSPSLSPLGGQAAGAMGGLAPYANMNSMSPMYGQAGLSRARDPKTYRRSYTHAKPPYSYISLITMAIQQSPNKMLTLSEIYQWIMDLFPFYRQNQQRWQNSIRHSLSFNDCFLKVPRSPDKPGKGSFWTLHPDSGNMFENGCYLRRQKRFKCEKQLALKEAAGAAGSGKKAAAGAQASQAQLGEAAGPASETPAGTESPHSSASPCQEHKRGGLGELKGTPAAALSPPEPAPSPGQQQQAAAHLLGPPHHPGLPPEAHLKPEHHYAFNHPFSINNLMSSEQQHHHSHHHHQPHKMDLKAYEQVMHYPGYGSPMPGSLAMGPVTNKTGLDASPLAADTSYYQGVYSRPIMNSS
Sequence of Retinoic acid receptor alpha (Homo sapiens) (P10276 whole entry, looked up): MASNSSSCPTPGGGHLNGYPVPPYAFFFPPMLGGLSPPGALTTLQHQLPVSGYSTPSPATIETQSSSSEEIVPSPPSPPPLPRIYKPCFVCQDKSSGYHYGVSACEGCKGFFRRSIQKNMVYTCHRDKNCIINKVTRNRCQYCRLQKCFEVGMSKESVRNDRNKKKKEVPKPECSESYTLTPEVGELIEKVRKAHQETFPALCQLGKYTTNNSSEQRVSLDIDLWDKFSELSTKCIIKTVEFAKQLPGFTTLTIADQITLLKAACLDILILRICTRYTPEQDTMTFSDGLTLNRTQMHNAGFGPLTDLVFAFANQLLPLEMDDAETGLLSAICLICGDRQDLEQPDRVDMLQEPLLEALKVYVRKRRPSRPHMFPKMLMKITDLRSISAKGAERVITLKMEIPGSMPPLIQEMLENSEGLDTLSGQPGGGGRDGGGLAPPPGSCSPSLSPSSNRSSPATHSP
Sequence of Transcription factor E2F1 (Homo sapiens) (Q01094 whole entry, looked up): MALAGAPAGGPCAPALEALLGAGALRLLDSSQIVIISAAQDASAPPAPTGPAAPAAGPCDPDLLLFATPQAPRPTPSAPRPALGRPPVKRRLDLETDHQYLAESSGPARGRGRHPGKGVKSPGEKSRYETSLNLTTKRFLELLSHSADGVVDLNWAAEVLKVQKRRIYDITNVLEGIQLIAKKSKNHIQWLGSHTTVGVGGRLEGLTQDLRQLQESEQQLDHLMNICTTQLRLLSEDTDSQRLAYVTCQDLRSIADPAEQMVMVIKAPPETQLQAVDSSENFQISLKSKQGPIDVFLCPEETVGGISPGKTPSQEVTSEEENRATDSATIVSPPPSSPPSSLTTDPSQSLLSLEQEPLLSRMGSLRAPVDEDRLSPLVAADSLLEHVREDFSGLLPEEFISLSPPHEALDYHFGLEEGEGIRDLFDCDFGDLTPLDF
Sequence of CCAAT/enhancer-binding protein beta (Homo sapiens) (P17676 whole entry, looked up): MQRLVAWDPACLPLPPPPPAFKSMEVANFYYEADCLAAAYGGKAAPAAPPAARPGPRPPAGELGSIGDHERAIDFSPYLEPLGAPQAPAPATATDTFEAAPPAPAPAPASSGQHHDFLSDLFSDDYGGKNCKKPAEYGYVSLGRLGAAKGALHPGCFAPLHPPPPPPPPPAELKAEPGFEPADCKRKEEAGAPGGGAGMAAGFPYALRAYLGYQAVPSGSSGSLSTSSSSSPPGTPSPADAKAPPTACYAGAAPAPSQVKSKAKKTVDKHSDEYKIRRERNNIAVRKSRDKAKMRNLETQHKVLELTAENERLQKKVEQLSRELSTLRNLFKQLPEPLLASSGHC
Sequence of Aryl hydrocarbon receptor (Homo sapiens) (P35869 whole entry, looked up): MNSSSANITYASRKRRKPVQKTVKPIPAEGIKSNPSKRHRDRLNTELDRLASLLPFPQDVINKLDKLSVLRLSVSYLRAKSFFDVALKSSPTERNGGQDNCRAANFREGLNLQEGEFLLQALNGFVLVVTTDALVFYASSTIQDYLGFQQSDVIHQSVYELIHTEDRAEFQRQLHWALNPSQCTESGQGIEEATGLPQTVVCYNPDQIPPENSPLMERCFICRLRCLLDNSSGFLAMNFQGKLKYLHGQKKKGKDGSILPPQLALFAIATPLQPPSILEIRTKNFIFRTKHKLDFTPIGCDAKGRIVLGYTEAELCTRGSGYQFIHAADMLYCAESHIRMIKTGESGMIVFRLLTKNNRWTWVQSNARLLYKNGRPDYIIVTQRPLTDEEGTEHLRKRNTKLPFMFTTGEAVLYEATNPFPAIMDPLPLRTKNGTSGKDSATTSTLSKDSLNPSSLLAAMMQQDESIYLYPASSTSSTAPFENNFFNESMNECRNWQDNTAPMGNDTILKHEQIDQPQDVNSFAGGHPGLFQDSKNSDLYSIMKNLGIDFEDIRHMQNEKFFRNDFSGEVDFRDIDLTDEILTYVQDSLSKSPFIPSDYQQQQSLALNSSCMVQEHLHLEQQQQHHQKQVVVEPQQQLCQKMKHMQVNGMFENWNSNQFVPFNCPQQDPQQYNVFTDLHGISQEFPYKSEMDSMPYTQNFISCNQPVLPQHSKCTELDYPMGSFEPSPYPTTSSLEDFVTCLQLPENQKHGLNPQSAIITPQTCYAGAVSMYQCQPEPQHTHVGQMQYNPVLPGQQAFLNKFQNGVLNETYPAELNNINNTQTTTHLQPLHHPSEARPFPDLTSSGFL

CC(C)(C)c1cc(CCC(=O)NCCCCCCNC(=O)CCc2cc(C(C)(C)C)c(O)c(C(C)(C)C)c2)cc(C(C)(C)C)c1O
not listed: [16] | [17] | [18] | [19]
inactive: all other assays above

CO[Si](CCCOCC1CO1)(OC)OC (stereo unspecified)
not listed: [7] | [19]
inactive: all other assays above

CSc1ccc(O)cc1C
active: [12] 31.7 µM
inactive: all other assays above

O=C=Nc1cccc2c(N=C=O)cccc12
active: [5] 4.73 µM
not listed: [7] | [18]
inactive: all other assays above

COC(F)(C(F)F)C(F)(F)F (stereo unspecified)
not listed: [18]
inactive: all other assays above

N#Cc1ccccc1O
active: [5] 10.8 µM
not listed: [17]
inactive: all other assays above

Nc1c(Br)cc([N+](=O)[O-])cc1Br
not listed: [16]
inactive: all other assays above

CC1=CC2C3C=CC(C3)C2C1C (stereo unspecified)
active: [2] 100 µM | [8] 29.9 µM
not listed: [7]
inactive: all other assays above

CC(O)C#CC(C)O (stereo unspecified)
active: [2] 179 µM | [3] 176 µM | [5] 72.8 µM | [6] 24.7 µM | [7] 182 µM | [9] 185 µM | [18] 82.9 µM | [14] 63 µM | [15] 69.2 µM
inactive: [1] | [16] | [8] | [10] | [11] | [12] | [13]

Cc1cc(C)c(O)c(C(C)(C)C)c1
active: [3] 100 µM
not listed: [16]
inactive: all other assays above

O=c1[nH]cccc1O
not listed: [4] | [18]
inactive: all other assays above

Nc1cc([N+](=O)[O-])cc(Cl)c1O
not listed: [16] | [17]
inactive: all other assays above

O=C(O)C(F)(F)C(F)(F)C(F)(F)C(F)(F)C(F)(F)C(F)(F)C(F)F
active: [12] 64 µM
not listed: [16] | [17]
inactive: all other assays above

OCCCCC(F)(F)C(F)(F)C(F)(F)C(F)(F)F
not listed: [16] | [17] | [18]
inactive: all other assays above

From PubChem BioAssay (EPA / NIEHS)
